# According to the supplement of paper PMC3334620:
# In all, about 33,000 sequences were measured (“E-score (-0.5 to 0.5)”: median about -0.013, highest 2% from about 0.3 on). The full list was thinned out, with the highest values kept by preference.
# Target: T1, Msn1 (UniProt P22148)
# T1 sequence: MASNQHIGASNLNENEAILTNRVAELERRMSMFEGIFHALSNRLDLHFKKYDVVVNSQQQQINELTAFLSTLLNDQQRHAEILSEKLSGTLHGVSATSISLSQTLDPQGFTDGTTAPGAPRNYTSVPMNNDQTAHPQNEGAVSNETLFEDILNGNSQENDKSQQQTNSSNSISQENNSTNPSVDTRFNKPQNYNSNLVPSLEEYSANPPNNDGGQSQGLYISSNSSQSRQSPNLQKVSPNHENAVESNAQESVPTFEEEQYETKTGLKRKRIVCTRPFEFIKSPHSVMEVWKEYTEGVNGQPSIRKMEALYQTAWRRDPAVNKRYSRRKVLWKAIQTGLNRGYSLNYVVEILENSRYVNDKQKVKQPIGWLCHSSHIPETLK
# Assay: PBM E-score (8-mer binding enrichment) (E-score (-0.5 to 0.5)); higher = stronger / more preferred TF binding
# Settings: protein concentration: 200 nM; construct: GST-full length
# Method: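 Universal 'all 10-mer' protein binding microarrays (Agilent AMADID 015681) probed with GST-tagged S. cerevisiae TFs (full-length or DBD) made by in vitro transcription/translation (PURExpress), about 100-200 nM. Bound TF was detected with fluorescent anti-GST. Each ungapped 8-mer (which stands for itself and its reverse complement) is scored by the PBM enrichment score (E-score), a modified Wilcoxon-Mann-Whitney statistic from -0.5 to +0.5, computed with the Universal PBM Analysis Suite. Scale: above 0.35 generally sequence-specific binding.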
row,Sequence,PBM E-score
1,ATCACCTA,0.0704
2,ATGACACA,0.287
3,ACTAATCA,0.152
4,CAAATTTG,0.32
5,CTGTCCAA,0.287
6,CCCCAATC,-0.222
7,CCGGTACG,-0.262
8,AGGACACC,0.255
9,CTCACCCA,-0.0776
10,ATATGTTA,-0.0436
11,GCGGGCAC,-0.0424
12,GAAATTCA,0.103
13,ATGCGTGA,0.167
14,GTGATCTA,0.00906
15,CATATGTA,0.245
16,CCACTTAC,-0.133
17,GAGACCTA,-0.0946
18,ACGAGGAT,-0.178
19,GACATATA,0.448
20,ACGGACAA,0.474
21,TAAATCCA,0.0101
22,AGCTTAAT,-0.00074
23,CGTCCCGC,0.0266
24,AGCGAAAG,0.00846
25,CGGACGGA,-0.00604
26,CGGCCCAG,-0.186

row,Sequence,PBM E-score
1,ACATACAG,0.167
2,AAGTCGCT,-0.0636
3,CAACTTTC,-0.0177
4,CCGTGAGG,-0.283
5,GGGACACC,0.185
6,AGAGATCG,-0.0703
7,CGTGGAAA,0.0488
8,AAGGACGC,0.167
9,CGGTACAA,0.311
10,AAAGACCG,0.0194
11,CTGGTATC,-0.0417
12,CCCTCTTC,-0.288
13,AACATATC,0.0631
14,TGGCCCCA,-0.338
15,CGACTTTA,0.201
16,ACACATTA,0.0185
17,AAGACAAT,0.409
18,ATGTGACG,-0.223
19,CCTGAACG,-0.104
20,ACACCTAC,-0.04
21,AGGCATGA,-0.183
22,AATCTGGG,-0.203
23,TACATGGA,0.193
24,ATAATGTC,0.427
25,ATTGCGGA,0.145
26,TACCCGTA,-0.0437

row,Sequence,PBM E-score
1,ATGTTCAA,0.185
2,GGTCTAAA,-0.0883
3,ACAGCCTG,-0.0349
4,CGGACAAA,0.484
5,AGATTGTC,0.369
6,GGTGTCCA,0.352
7,ACAAATCA,0.266
8,GTTTAATA,0.315
9,CTAGCTCA,-0.0294
10,AGACACGA,0.158
11,CTAATGTC,0.378
12,CAAAATGG,0.133
13,CCGATTGC,0.104
14,GCACATAC,-0.162
15,ATGGGACC,0.00395
16,ACAAGGAC,0.358
17,GGAAGACA,0.251
18,GACACGGA,0.369
19,AGATCGCT,-0.0127
20,TACGGAAA,0.17
21,GTCCAAAA,0.318
22,CCGGCTCC,-0.269
23,AAGCTGCG,0.00828
24,ATTGGACC,-0.101
25,AGGTCCAC,-0.067
26,CTGTCTAC,-0.0627

row,Sequence,PBM E-score
1,CGGACCAA,0.256
2,CGAGACAA,0.365
3,TATCGGGA,0.178
4,GATTGTAA,0.0176
5,GATTCACC,-0.145
6,ATTTCGCA,0.201
7,AGTCCTAA,0.297
8,CGACAAGC,-0.0394
9,GATGTATA,-0.11
10,CCAGGACA,0.469
11,CATGGAGA,-0.00044
12,GCGGACCA,0.0483
13,AAGGATTG,0.191
14,CATAGATC,0.0219
15,ACGAATCG,0.0506
16,ACGCGCGC,0.196
17,CCTCAAGC,-0.277
18,CTGTCATA,0.0936
19,CGCCAATC,-0.0945
20,CGCTCTGC,-0.112
21,CAAAGGGC,-0.0864
22,ATGTAAAG,-0.0428
23,CGCGGTCC,-0.0855
24,TAAAGATA,0.0041
25,CTTGTTAA,-0.0116
26,CGGACACG,0.338

row,Sequence,PBM E-score
1,TGGCTACA,0.0201
2,CGAGCTAA,-0.0305
3,CTTGTATC,0.106
4,TATGTCAA,0.31
5,ACATTAAT,0.155
6,GGAGGACC,-0.25
7,CTTGTACC,0.286
8,AGACAAGA,0.3
9,AACGACAT,0.417
10,AGGTCCAA,-0.00743
11,ACTGGTTC,-0.0366
12,CTTCGGTA,-0.0133
13,CGTCCGAA,0.222
14,AGGGTAAC,-0.177
15,ACTTTGTC,0.41
16,GACGACAA,0.299
17,GGAACAAC,0.0504
18,ACATTTCA,0.363
19,ATTGCCGG,-0.0182
20,AAGGTACA,0.166
21,GGGACCCA,-0.139
22,CGTATTGA,-0.0137
23,ACAACCCA,0.0013
24,TAAAGACA,0.356
25,AGTGTCTC,0.0356
26,GGTCCGAA,0.128

row,Sequence,PBM E-score
1,AGAGGTAG,-0.163
2,AGTTGTGC,-0.273
3,AACATAAC,0.0281
4,CCATATCA,0.0259
5,GCTTGTCA,0.209
6,ATGTCTGC,0.286
7,AGATCTGC,0.0313
8,ACTCAAAG,0.0435
9,GTCCGGAA,0.368
10,GGGTGTCA,-0.0869
11,CGGTTAGA,-0.22
12,CTGAGAAG,-0.24
13,GCAAATAA,0.0601
14,CTCATGTC,0.27
15,TATGGGGA,0.123
16,ATTTGTAC,0.46
17,GGTCCAAA,-0.0431
18,CGGACAGA,0.302
19,AGGACACT,0.358
20,GAGGGTAC,-0.202
21,AATCCTTC,-0.0471
22,ACGACAAA,0.435
23,ATTACAAT,0.155
24,AGCTACGA,-0.11
25,CCTTTGCC,-0.104
26,TACGGACA,0.44

row,Sequence,PBM E-score
1,ATGTACCC,0.115
2,GGAAGAAC,-0.012
3,CTACGAAC,0.0953
4,AATACCCA,-0.0704
5,ATATGTTG,0.0727
6,CAGAACAC,-0.0663
7,ATGTCCAA,0.485
8,CAATTGTG,-0.00904
9,ACCTTCTC,-0.183
10,ATGTCATG,0.411
11,AACATGAT,0.173
12,CCTTGTAC,0.183
13,ACATTGTA,0.143
14,GTTAGACA,0.33
15,CAGATAAG,0.102
16,ATGCTCCC,-0.341
17,TGACATCA,0.257
18,AGCGAATG,-0.207
19,TGGGACCA,-0.117
20,AGCTCCAT,-0.251
